Data taken from the supplement of paper PMC10849652.
Of roughly 8,800 targets only a part is listed; those with a hit were picked by preference. About 0.5% of all pairs of compound and target were hits. A number with no mark means an inactive call.

Assays:
Assay in all cases: log2 fold change, soluble protein after heating vs DMSO (PISA); higher = thermal stabilisation; K562 lysate, 10 uM; active = over 0.2 and 3.5 SD of the protein, either way, in both replicates (recomputed)
[1] = compound: Cc1cn(-c2cc(NC(=O)c3ccc(C)c(Nc4nccc(-c5cccnc5)n4)c3)cc(C(F)(F)F)c2)cn1 [nilotinib]
How it was run: (§1)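 A 30 min treatment with 10 μM compound was applied to crude K562 extract at 1 mg/mL protein in PBS pH 7.4 with 1 mM MgCl2. Heating for 3 min spanned 48°C-58°C, after which aliquots were pooled, adjusted to 0.5% NP-40 at 4°C and spun at 21,000xg for 90 min. TMTpro 16plex LC-MS/MS of the supernatant, with channel sums equalised, gave values recorded as log-two fold change in thermal stability against solvent controls, from duplicates.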

[2] = compound: Cc1nc(Nc2n[nH]c3c2CN(C(=O)N[C@H](CN(C)C)c2ccccc2)C3(C)C)c2sccc2n1
How it was run: as §1

[3] = compound: Cc1nc(Nc2ncc(C(=O)Nc3c(C)cccc3Cl)s2)cc(N2CCN(CCO)CC2)n1 [dasatinib]
How it was run: as §1

[4] = compound: Cc1ncc(-c2ccnc(Nc3ccc(S(C)(=O)=O)cc3)n2)n1C(C)C
How it was run: as §1

[5] = compound: Cn1cc(-c2ccc3c(c2)CCN3C(=O)Cc2cccc(C(F)(F)F)c2)c2c(N)ncnc21
How it was run: as §1

[6] = compound: Cn1cc(CNCC2CCN(c3ncc(C(=O)NO)cn3)CC2)c2ccccc21 [quisinostat]
How it was run: as §1

[7] = compound: Cn1cncc1[C@@](N)(c1ccc(Cl)cc1)c1ccc2c(c1)c(-c1cccc(Cl)c1)cc(=O)n2C [tipifarnib]
How it was run: as §1

[8] = compound: NC(=O)Nc1cc(-c2cccc(F)c2)sc1C(=O)N[C@H]1CCCNC1
How it was run: as §1

[9] = compound: NC(=O)c1cnc(N[C@@H]2CCCC[C@@H]2N)nc1Nc1cccc(-n2nccn2)c1
How it was run: as §1

[10] = compound: NC1(c2ccc(-c3nc4ccn5c(=O)[nH]nc5c4cc3-c3ccccc3)cc2)CCC1
How it was run: as §1

[11] = compound: NCC(=O)Nc1ccc(-n2nc(C(F)(F)F)cc2-c2ccc3c(ccc4ccccc43)c2)cc1
How it was run: as §1

[12] = compound: O=C(CCCCCCC(=O)Nc1ccccc1)NO [vorinostat]
How it was run: as §1

[13] = compound: O=C(O)c1ccc2c(c1)nc(Nc1cccc(Cl)c1)c1ccncc12 [silmitasertib]
How it was run: as §1

[14] = compound: O=C1NC(=O)C(c2cnc3ccccn23)=C1c1cn2c3c(cc(F)cc13)CN(C(=O)N1CCCCC1)CC2
How it was run: as §1

[15] = compound: c1cn2cc(-c3ccc4cn[nH]c4c3)nc(Nc3ccc(N4CCOCC4)cc3)c2n1 [entospletinib]
How it was run: as §1

UniProt Q9UKI8, sequence (Q9UKI8 whole entry, looked up): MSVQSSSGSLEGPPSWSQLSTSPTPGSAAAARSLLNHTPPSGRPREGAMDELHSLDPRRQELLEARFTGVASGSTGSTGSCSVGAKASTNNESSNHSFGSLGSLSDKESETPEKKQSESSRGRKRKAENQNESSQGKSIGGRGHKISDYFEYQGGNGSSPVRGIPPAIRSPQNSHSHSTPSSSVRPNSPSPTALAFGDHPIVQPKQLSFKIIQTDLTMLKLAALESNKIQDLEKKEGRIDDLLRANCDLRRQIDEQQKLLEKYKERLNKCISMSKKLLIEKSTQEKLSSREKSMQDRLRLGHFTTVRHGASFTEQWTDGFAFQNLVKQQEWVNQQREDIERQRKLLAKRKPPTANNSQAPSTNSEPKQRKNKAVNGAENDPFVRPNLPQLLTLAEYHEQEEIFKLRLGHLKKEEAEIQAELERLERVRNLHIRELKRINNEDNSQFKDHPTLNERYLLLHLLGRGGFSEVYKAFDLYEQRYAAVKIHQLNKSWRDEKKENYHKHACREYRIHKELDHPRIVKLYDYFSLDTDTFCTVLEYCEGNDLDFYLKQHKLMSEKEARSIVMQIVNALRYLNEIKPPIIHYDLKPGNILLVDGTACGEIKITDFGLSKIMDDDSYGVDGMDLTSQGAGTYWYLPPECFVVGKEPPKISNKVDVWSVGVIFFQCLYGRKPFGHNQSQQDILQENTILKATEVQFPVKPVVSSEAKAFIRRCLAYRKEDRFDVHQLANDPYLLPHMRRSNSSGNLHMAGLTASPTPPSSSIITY
UniProt O95801, sequence (O95801 whole entry, looked up): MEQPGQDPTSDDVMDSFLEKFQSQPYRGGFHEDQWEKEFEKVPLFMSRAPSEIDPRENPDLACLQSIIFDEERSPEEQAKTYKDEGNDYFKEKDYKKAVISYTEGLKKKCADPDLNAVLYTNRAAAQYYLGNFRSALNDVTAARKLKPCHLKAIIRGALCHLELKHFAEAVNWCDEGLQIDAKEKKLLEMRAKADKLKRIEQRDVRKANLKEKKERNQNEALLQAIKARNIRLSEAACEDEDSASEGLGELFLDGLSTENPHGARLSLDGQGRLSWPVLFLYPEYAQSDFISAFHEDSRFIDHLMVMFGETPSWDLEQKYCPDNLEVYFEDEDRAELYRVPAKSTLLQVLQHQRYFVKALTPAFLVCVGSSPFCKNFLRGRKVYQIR
UniProt Q9H497, sequence (Q9H497 whole entry, looked up): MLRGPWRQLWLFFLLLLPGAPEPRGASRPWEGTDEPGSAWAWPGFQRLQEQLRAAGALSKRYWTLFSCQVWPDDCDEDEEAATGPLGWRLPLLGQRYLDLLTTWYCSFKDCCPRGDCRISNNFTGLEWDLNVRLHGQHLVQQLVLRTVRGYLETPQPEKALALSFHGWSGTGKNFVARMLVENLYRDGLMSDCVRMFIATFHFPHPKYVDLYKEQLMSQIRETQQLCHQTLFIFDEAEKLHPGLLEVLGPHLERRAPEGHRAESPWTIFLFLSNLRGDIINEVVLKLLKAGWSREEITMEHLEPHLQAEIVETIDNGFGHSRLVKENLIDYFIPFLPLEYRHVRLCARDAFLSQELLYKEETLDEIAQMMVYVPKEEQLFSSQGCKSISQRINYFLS
UniProt O60704, sequence (O60704 whole entry, looked up): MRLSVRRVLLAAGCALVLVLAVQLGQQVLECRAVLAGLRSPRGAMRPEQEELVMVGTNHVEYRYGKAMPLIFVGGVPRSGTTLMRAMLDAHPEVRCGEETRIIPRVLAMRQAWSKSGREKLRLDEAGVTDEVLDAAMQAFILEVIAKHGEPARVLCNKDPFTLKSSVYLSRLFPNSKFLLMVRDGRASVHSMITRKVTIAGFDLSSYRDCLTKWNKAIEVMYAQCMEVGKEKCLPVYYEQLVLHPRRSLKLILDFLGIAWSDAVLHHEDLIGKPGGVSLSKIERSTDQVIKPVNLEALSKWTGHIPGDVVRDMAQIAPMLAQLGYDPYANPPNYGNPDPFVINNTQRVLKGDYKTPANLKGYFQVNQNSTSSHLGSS
UniProt Q9BUB7, sequence (Q9BUB7 whole entry, looked up): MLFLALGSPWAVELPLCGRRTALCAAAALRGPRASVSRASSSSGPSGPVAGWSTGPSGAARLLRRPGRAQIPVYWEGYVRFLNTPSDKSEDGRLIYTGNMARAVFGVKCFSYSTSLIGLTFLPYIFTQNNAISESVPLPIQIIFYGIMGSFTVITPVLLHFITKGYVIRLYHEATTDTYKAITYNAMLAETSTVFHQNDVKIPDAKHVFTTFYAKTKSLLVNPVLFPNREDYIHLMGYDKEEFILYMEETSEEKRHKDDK
UniProt Q9UPU7, sequence (Q9UPU7 whole entry, looked up): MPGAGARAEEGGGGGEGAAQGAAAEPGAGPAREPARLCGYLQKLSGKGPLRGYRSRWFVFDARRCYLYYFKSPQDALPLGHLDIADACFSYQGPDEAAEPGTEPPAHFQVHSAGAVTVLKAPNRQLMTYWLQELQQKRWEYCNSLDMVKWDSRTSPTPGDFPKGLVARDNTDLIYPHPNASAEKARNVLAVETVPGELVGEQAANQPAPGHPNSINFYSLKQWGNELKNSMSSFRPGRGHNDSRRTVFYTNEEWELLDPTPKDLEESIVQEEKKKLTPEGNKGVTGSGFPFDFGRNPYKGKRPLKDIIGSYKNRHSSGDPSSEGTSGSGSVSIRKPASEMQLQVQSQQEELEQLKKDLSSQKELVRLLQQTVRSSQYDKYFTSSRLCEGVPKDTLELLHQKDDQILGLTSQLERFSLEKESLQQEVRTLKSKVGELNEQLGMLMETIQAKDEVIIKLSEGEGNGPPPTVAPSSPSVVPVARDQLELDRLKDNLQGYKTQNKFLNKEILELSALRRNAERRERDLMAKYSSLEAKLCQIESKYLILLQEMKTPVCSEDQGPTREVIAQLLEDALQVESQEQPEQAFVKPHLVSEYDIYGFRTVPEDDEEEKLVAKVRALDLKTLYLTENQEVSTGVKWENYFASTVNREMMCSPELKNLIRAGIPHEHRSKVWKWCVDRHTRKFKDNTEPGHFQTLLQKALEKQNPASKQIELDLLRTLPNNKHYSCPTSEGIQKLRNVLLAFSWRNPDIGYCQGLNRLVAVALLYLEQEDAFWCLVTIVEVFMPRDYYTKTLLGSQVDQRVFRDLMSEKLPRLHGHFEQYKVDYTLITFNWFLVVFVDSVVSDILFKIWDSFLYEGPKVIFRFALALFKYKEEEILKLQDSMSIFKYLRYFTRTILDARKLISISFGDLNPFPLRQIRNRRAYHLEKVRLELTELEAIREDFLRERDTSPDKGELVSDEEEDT
UniProt Q9UPN9, sequence (Q9UPN9 whole entry, looked up): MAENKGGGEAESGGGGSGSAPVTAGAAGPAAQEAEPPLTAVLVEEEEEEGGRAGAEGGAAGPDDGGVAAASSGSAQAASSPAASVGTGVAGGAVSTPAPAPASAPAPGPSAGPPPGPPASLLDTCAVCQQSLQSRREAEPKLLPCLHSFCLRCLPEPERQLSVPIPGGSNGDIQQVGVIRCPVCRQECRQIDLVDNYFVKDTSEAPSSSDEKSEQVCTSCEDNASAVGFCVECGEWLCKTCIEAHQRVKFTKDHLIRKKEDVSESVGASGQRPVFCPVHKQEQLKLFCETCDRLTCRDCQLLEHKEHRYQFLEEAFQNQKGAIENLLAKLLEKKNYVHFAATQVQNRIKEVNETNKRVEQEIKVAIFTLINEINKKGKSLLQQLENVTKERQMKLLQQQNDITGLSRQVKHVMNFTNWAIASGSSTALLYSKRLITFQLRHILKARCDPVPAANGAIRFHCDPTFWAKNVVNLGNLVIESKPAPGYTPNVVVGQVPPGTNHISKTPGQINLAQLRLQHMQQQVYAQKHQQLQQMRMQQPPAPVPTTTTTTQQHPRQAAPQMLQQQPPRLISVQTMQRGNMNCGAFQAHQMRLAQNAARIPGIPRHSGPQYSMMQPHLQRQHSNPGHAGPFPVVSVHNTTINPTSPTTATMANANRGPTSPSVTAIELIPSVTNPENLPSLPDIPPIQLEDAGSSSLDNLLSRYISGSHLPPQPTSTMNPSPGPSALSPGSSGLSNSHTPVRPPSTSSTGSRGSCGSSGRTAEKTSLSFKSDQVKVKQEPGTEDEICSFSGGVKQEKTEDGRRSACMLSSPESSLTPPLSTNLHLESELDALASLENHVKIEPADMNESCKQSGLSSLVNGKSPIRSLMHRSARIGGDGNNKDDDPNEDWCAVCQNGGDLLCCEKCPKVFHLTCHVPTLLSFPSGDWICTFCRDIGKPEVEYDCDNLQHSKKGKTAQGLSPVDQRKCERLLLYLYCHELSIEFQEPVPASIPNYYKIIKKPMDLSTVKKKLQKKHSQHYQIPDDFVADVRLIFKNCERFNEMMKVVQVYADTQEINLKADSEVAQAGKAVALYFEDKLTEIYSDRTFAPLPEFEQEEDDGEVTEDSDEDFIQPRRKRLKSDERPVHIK
UniProt Q9ULW0, sequence (Q9ULW0 whole entry, looked up): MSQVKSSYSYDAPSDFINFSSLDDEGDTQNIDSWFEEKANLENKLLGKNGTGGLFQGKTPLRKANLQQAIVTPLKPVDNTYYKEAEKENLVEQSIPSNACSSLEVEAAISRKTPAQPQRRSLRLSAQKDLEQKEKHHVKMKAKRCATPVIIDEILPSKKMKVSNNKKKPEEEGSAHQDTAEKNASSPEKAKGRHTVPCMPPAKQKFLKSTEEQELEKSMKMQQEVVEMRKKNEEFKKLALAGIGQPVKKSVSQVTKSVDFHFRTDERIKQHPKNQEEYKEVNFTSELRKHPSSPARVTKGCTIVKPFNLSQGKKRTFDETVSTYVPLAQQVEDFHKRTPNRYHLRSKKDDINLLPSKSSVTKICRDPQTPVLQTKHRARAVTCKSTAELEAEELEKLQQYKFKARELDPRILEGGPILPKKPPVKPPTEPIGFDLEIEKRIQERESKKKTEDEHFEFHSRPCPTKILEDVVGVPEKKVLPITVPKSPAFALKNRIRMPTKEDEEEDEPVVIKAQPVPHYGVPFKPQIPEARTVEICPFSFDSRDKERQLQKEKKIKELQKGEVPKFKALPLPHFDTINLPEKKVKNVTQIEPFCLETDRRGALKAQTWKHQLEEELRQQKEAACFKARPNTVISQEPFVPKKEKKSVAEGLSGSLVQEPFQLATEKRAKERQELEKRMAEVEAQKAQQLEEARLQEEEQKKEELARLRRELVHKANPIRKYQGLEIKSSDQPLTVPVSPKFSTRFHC

Row | Target | log2 fold change [1] | log2 fold change [2] | log2 fold change [3] | log2 fold change [4] | log2 fold change [5] | log2 fold change [6] | log2 fold change [7] | log2 fold change [8] | log2 fold change [9] | log2 fold change [10] | log2 fold change [11] | log2 fold change [12] | log2 fold change [13] | log2 fold change [14] | log2 fold change [15]
1 | TRMT12 (UniProt Q53H54) | -0.02 | -0.005 | -0.032 | 0.062 | -0.017 | -0.074 | -0.007 | 0.117 | -0.009 | 0.004 | 0.045 | -0.35 (active) | -0.039 | -0.043 | -0.125
2 | UBL4A (UniProt P11441) | -0.005 | -0.013 | 0.052 | -0.037 | 0.036 | 0.157 | -0.024 | 0.02 | 0.007 | 0.016 | -0.036 | -0.016 | 0.04 | 0.007 | -0.011
3 | TELO2 (UniProt Q9Y4R8) | -0.012 | -0.014 | -0.082 | -0.021 | 0.035 | -0.057 | -0.013 | 0.058 | 0.003 | -0.03 | 0.003 | -0.361 (active) | 0.117 | 0.011 | 0.011
4 | TPP2 (UniProt P29144) | 0.013 | -0.005 | -0.005 | -0.02 | 0.019 | 0.01 | 0.006 | 0.013 | 0 | 0.003 | -0.015 | -0.121 | 0.02 | -0.011 | 0.003
5 | TPX2 (UniProt Q9ULW0) | -0.001 | 0.007 | -0.002 | 0.002 | 0 | -0.04 | -0.007 | -0.021 | -0.02 | -0.004 | 0.003 | -0.498 (active) | -0.04 | 0.009 | 0.015
6 | TBK1 (UniProt Q9UHD2) | -0.003 | 0.618 (active) | 0.029 | 0.125 | 0.251 | -0.097 | -0.026 | 0.209 | 0.032 | -0.074 | -0.04 | -0.361 | 0.189 | 0.125 | 0.204
7 | TBRG4 (UniProt Q969Z0) | -0.016 | -0.03 | -0.035 | 0.007 | 0.059 | 0.004 | -0.006 | 0.038 | 0.022 | 0.019 | 0.017 | -0.238 | 0.034 | 0.008 | 0.042
8 | TMEM70 (UniProt Q9BUB7) | -0.05 | -0.046 | -0.065 | 0.023 | -0.003 | -0.206 | -0.007 | 0.02 | 0.009 | -0.001 | -0.081 | 0.122 | 0.017 | -0.108 | 0.015
9 | TTLL12 (UniProt Q14166) | 0.015 | -0.012 | -0.028 | -0.027 | -0.006 | -0.015 | 0.008 | 0.067 | 0.001 | -0.013 | -0.021 | -0.426 (active) | 0.092 | 0.02 | 0.049
10 | TTC38 (UniProt Q5R3I4) | 0.02 | 0.016 | 0.029 | 0.059 | -0.003 | 0.293 (active) | 0.026 | -0.036 | 0.015 | 0.029 | 0.017 | -0.044 | -0.014 | -0.022 | 0.029
11 | TMEM164 (UniProt Q5U3C3) | 0.06 | -0.009 | -0.087 | 0.162 | -0.041 | -0.404 | -0.055 | 0.1 | 0.083 | -0.036 | 0.098 | 0.463 | -0.079 | 0.274 | 0.059
12 | TOR3A (UniProt Q9H497) | 0.042 | -0.037 | 0.022 | -0.043 | 0.012 | 0.019 | -0.061 | 0.054 | 0.041 | -0.064 | 0.011 | 0.048 | -0.002 | -0.016 | 0.02
13 | UGDH (UniProt O60701) | 0.008 | -0.012 | 0.217 (active) | 0.009 | -0.034 | 0.019 | 0.007 | 0.039 | -0.01 | 0.006 | 0.039 | -0.206 | 0.001 | 0.01 | -0.01
14 | TLK1 isoform 2 (UniProt Q9UKI8) | -0.044 | 0.414 (active) | -0.005 | 0.188 | -0.036 | -0.23 | 0.023 | 0.133 | 0.035 | -0.021 | 0.001 | -0.369 (active) | 0.117 | 0.156 | 0.04
15 | TPST2 (UniProt O60704) | -0.02 | -0.03 | -0.007 | 0.016 | 0.008 | -0.076 | -0.058 | 0.064 | -0.064 | -0.087 | 0.045 | 0.132 | -0.03 | -0.048 | 0.016
16 | THOC5 (UniProt Q13769) | -0.035 | 0.006 | -0.014 | -0.036 | 0.029 | -0.006 | -0.019 | 0.021 | 0.009 | -0.01 | 0.012 | -0.077 | 0.011 | 0.008 | -0.009
17 | TGFBRAP1 (UniProt Q8WUH2) | 0.005 | -0.043 | -0.048 | -0.015 | 0.06 | -0.076 | 0.004 | 0.029 | 0.009 | 0.04 | -0.039 | -0.433 (active) | 0.051 | -0.018 | 0.024
18 | TTC4 (UniProt O95801) | -0.04 | -0.034 | 0.025 | -0.018 | 0.012 | -0.07 | -0.01 | 0.025 | 0.023 | -0.018 | 0.013 | -0.498 (active) | 0.022 | -0.009 | 0
19 | TBC1D2B (UniProt Q9UPU7) | -0.019 | 0.038 | -0.008 | -0.07 | 0.055 | 0.007 | -0.087 | 0.007 | -0.021 | 0.006 | -0.007 | -0.249 (active) | 0.049 | -0.047 | -0.061
20 | TUBA1C (UniProt Q9BQE3) | -0.001 | 0.021 | -0.017 | 0.006 | 0.018 | -0.038 | -0.007 | 0.014 | -0.006 | -0.052 | 0.019 | -0.256 (active) | 0.013 | 0.006 | -0.014
21 | TRIM33 isoform 2 (UniProt Q9UPN9) | 0.004 | -0.012 | -0.044 | -0.015 | 0.021 | -0.035 | 0.021 | -0.01 | 0.01 | -0.025 | -0.005 | -0.393 (active) | -0.026 | -0.04 | -0.024
